# Results: PubChem BioAssay (NCATS)
# Records with an inconclusive call do not appear. Values without a mark were called inactive. Calls follow the shape of the dose curve; as a rule, active = well fitted inhibition curve with a large enough effect; inconclusive = small, poorly fitted or top-dose-only effect; inactive = flat fitted curve, though single readings scatter.
# Target: Calcium and integrin-binding protein 1 (Homo sapiens) (UniProt Q99828)
# Assay: Primary qHTS for Identification of Calcium Integrin Binding Protein 1 (CIB1) Competitor (AID 1508620);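 also: GST tagged CIB1 binding a fluorescein labelled alphaIIb integrin peptide tracer; top concentration of the series differs between compounds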
# Settings: CIB1-GST / FITC-alphaIIb peptide fluorescence polarization; series mostly up to 114 µM; activity change, negative = inhibition: at the top concentration
# How it was run: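 CIB1-GST (1 uM final) and compound incubated 15 min at room temperature before adding FITC-alphaIIb peptide tracer (100 nM final). Competition for binding read by fluorescence polarization (ex 480, em 540) after another 15 min at room temperature.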
# % is scaled to controls: 0 for no effect and ±100 for the full control effect.
# Sequence of Calcium and integrin-binding protein 1 (Homo sapiens) (Q99828 whole entry, looked up): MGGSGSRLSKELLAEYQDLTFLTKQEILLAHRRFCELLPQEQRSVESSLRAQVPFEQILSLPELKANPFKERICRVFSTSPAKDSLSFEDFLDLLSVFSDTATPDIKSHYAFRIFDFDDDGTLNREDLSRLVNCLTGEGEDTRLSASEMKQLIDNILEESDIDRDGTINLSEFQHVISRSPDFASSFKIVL
row,Compound,"activity change, negative = inhibition"
1,CN1CCN(c2ccc(OC(F)(F)F)c(Nc3ncc4c(n3)-c3c(c(C(N)=O)nn3CCO)CC4)c2)CC1,-1.15%
2,NS(=O)(=O)c1ccc(N2N=C(c3ccccc3)CC2c2ccccc2)cc1 (stereo not given),-2.35%
3,CC(C)c1cc(-c2ccc(F)c3ccccc23)nc(N)n1,1.88%
4,C=C1C(=O)OC2/C=C(/C)C3=CC(=O)C(C)(CC(OC(=O)/C(C)=C/COC(C)=O)C12)O3 (stereo not given),-8.21% [at 57.7 µM]
5,COc1ccc(CN2CCN(CCCSc3cc(C(C)(C)C)c(O)c(C(C)(C)C)c3)CC2)c(OC)c1OC,-0.336% [at 30.2 µM]
6,CCC(C)C(=O)O[C@H]1[C@@H](OC(=O)c2ccoc2)C[C@](C)(O)[C@]23OC(C)(C)[C@H](C[C@H](OC(=O)c4ccoc4)[C@]12COC(C)=O)[C@H]3OC(C)=O (stereo not given in full),2.07% [at 30.2 µM]
7,Cc1cc(C(C)Nc2ccccc2C(=O)O)c2nc(N3CCOCC3)cc(=O)n2c1 (stereo not given),-4.27%
8,c1ccc(-c2cnn3cc(-c4ccc(OCCN5CCOCC5)cc4)cnc23)cc1,2.93%
9,COc1ccc(C#Cc2ccc(C(=O)N3CCC[C@@H](CO)C3)cc2)cc1,1.81%
10,COc1cc(OC)c(NC(=O)c2ccc(Cc3cc4c(cc3C)C(C)(C)CCC4(C)C)o2)c(OC)c1,2.59%
11,CC(C)=CCC/C(C)=C/COCC1OC(n2ccc(=O)[nH]c2=O)C(O)C1O (stereo not given),3.97% [at 57.7 µM]
12,CCCc1cc(C)n(C)c(=O)c1CN(C)C(=O)c1cc(-c2ccc(N3CCN(C(C)C)CC3)nc2)cc2c1cnn2C(C)C,0.171%
13,CC(C)n1nc(C#Cc2ccccc2)c2c(N)ncnc21,-12.8%
14,CCCOc1ccc(CCc2nc3cc(-c4c(C)noc4C)ccc3n2CCN2CCOCC2)cc1,-3.03%
15,CC(C)(O)C1Cc2c(ccc(C(=O)CCc3ccccc3)c2O)O1 (stereo not given),1.4% [at 57.7 µM]
16,CC[C@H](C)/C=C(C)/C=C/C1=CC2=C(Cl)C(=O)[C@](C)(O)[C@H](OC(C)=O)[C@H]2CO1,17.6% [at 57.7 µM]
17,O=C(NCc1ccccc1-c1ccccc1C(=O)NCCc1ccccn1)OCc1ccccc1,1.74%
18,Cc1cc(C(=O)Nc2cc(Oc3ccc4nc(NC(=O)C5CC5)cn4n3)ccc2C)n(C)n1,0.271%

row,Compound,"activity change, negative = inhibition"
1,COc1cc2nc(C3CC3)nc(N3CCN(c4ccccc4OC)CC3)c2cc1OC,-5.8%
2,CC(=O)O[C@@H]1[C@@H](OC(C)=O)[C@H](C)O[C@@H](O[C@H]2[C@@H]3C=CO[C@@H](O[C@@H]4O[C@H](CO)[C@@H](O)[C@H](O)[C@H]4O)[C@@H]3[C@@]3(CO)O[C@@H]23)[C@@H]1OC(=O)/C=C/c1ccccc1,1.31% [at 30.2 µM]
3,COc1ccc(C2=NC(c3ccc(Cl)cc3)C(c3ccc(Cl)cc3)N2C(=O)N2CCNC(=O)C2)c(OC(C)C)c1 (stereo not given),-10.8%
4,COC(=O)c1cc2c(C(F)(F)F)cc(-c3ccccc3)cc2n1O,-13.3%
5,COC(=O)C1=COC(O[C@@H]2O[C@H](CO[C@@H]3O[C@H](COC(=O)/C=C\c4ccc(O)cc4)[C@@H](O)[C@H](O)[C@H]3O)[C@@H](O)[C@H](O)[C@H]2O)C2C(CO)=CCC12 (stereo not given in full),-2.17% [at 30.2 µM]
6,CCC(C)CNCC(=O)N1CCC2SC=CC2C1COc1cccc(C)c1 (stereo not given),-2.07%
7,Cc1cc2c(c(=O)o1)C=C1CC[C@H]([C@H](C)Cn3cnc(=N)c4[nH]cnc43)C[C@@H]1O2,8.94%
8,O=C(Nc1cc(C(F)(F)F)ccc1N1CCCCC1)c1ccncc1,0.249%
9,N#CC(CCCN1CCN(/N=C/c2cccnc2)CC1)(c1ccccc1)c1ccccc1,-20.3%
10,CC(=O)OC1C(O)CC2(C)C(CCC3(C)C2CC=C2C4C5(CCC(CO[C@@H]6O[C@H](CO)[C@@H](O)[C@H](O)[C@H]6O)(OC5=O)C4(C)O)C(O)CC23C)C1(C)C (stereo not given in full),-1.88% [at 30.2 µM]
11,C=C1C(=O)OC2/C=C(\COC(C)=O)CC/C=C(\C=O)CC(OC(=O)C(C)CC)C12 (stereo not given),2.02% [at 57.7 µM]
12,C/C=C/[C@@H]1C=C[C@@H]2C[C@H](C)CC[C@H]2[C@]1(C)/C(O)=C1/C(=O)[C@@H](CO)N(C)C1=O,4.55% [at 57.7 µM]
13,CCCCOc1ccc(S(=O)(=O)n2c(C)nc3ccccc32)cc1,-1.67% [at 57.7 µM]
14,COC(=O)/C=C/C=C/C(=O)OC1C=C2COC(=O)C2(O)C2(C)CCCC(C)(C)C12 (stereo not given),-10.3% [at 57.7 µM]
15,CC1=CC2/C=C(\C)CCC3OC(C)(C)OC3CCC(=O)C23C(=O)NC(CC(C)C)C3C1C (stereo not given),2.58% [at 57.7 µM]
16,C=C(C)C(=O)O[C@H]1C[C@@](C)(O)C2(O)CCC(C)(/C=C3/OC(=O)C(COC)=C31)O2 (stereo not given in full),-8.25% [at 57.7 µM]
17,CC(C)(O)C1CC(=O)C2(C)C(CCC3(C)C(c4ccoc4)OC(=O)C4OC432)C12CCC(=O)OC2 (stereo not given),-12.8% [at 57.7 µM]
